# Shiga inhibitor – Shiga toxin inhibition; Vero cells, Shiga toxin protein synthesis inhibition reporter; inhibition, % at 38.7 µM; actives 9.2% (n = 290,000); AID 2315; in the data active = inhibition mostly above about 28%, no sharp cut-off; inactive = mostly below about 43%; also: 0% is about no effect
# CHX counter – counter-screen for Shiga toxin inhibitors: cycloheximide protein synthesis inhibition | cell reporter, cycloheximide protein synthesis inhibition counterscreen | max response, % | actives 12% (n = 300,000) | AID 2314; in the data active = max response mostly above about 13%, no sharp cut-off; inactive = mostly below about 14%; also: read at 38.3 µM for the half of the compounds with a filed dose; 0% is about no effect
# SARS PLP yeast – SARS-CoV PLP inhibition in yeast; S. cerevisiae expressing SARS-CoV PLpro, growth rescue; Potency, µM (series often up to 32.9 µM), for inactives: at the highest dose activity, positive = growth rescue, hits mostly activators; actives 0.19% (n = 330,000); also: potency is read from the fitted curve at half-maximal effect; 0% is about no effect; nearly all actives have a fitted effect of over 55% in size
# NS1 function inh – inhibitors of influenza NS1 protein function; Potency, µM (highest dose often 46.1 µM), without a hit: at the highest dose activity, positive = more growth; actives 0.4% (n = 270,000); AID 2326; also: potency is read from the fitted curve at half-maximal effect; actives are rising curves; nearly all actives have a fitted effect of over 50% in size
#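 In this qHTS, NS1 from influenza A is expressed in budding yeast, where it slows growth. Cells are switched from glucose to 2% galactose medium (pH 6.0, -URA), treated with compound, and growth recovery is read at OD600.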
# Pf growth 48h – P. falciparum growth inhibition at 48 hours (one generation) | P. falciparum luciferase growth in erythrocytes, 48 h | actives 5.9% (n = 310,000) | Potency, µM (doses to about 28.7 µM), for inactives: at the top dose activity change, negative = inhibition, most hits filed as inhibitors | AID 504832; active = well fitted inhibition curve with a large enough effect; inconclusive = small, poorly fitted or top-dose-only effect, or another doubt; inactive = no such curve, though single readings can be large or run the other way; also: potency is read from the fitted curve at half-maximal effect; % is scaled to controls: 0 for no effect and ±100 for the full control effect
#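 In quantitative HTS format, infected erythrocytes bearing luciferase-reporter parasites were treated for a single generation at 37 C. Luminescence after adding detection reagent served as the growth measure.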
# Pf growth 96h – P. falciparum growth inhibition at 96 hours | P. falciparum luciferase reporter growth, 96 h | Potency, µM (series often up to 28.7 µM), for the others: at the highest dose activity change, negative = inhibition, actives largely listed as inhibitors | actives 6.9% (n = 320,000) | AID 504834; active = well fitted inhibition curve with a large enough effect; inconclusive = small, poorly fitted or top-dose-only effect, or another doubt; inactive = no such curve, though single readings can be large or run the other way; also: potency is read from the fitted curve at half-maximal effect; % is scaled to controls: 0 for no effect and ±100 for the full control effect
#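 96 h incubation, 37 C, 5% CO2, of luciferase-reporter P. falciparum-infected RBCs (2% hematocrit, 0.05% parasitemia final) with test compounds; endpoint luminescence.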
# Starred values were filed as active, the others as inactive; ? = inconclusive; · = not tested or not shown. Only some compounds are listed: those with a hit (about 21% of all), similar ones and a draw of the others. Unless noted, calls follow the shape of the full dose curve.
SMILES,Shiga inhibitor,CHX counter,SARS PLP yeast,NS1 function inh,Pf growth 48h,Pf growth 96h
O=S(=O)(Nc1nc2ccccc2nc1-[n+]1cccc(N=C([O-])c2ccccc2Cl)c1)c1ccccc1,4,11,0%,-1%,8.3µM*,8.3µM*
COc1ccc(CSCC(=O)N/N=C/c2ccc(OCC(=O)NCc3ccco3)cc2)cc1,7,-2,6%,4%,-21%,-3%
O=C(Cc1ccccc1)Nc1nc(-c2cccc([N+](=O)[O-])c2)cs1,-9,-4,14%,9%,8%,?
O=c1oc(-c2ccco2)nc2c1cnn2-c1ccccc1,-15,-3,-8%,-59%,-4%,-5%
CCC1C/C(=C\c2cccnc2)C(=O)/C(=C/c2cccnc2)C1 (stereo not given),-3,38*,-80%,-63%,7.4µM*,21%
COc1ccc2nc(SCC(=O)c3ccco3)[nH]c2c1,63*,48*,2%,-4%,112%,191%
COc1ccc(C(=O)CSc2cc(C)[nH]c(=O)n2)cc1,64*,40*,-1%,0%,17%,124%
COC(=O)c1ccc(NS(=O)(=O)c2cccc3cccnc23)cc1,-10,-3,1%,5%,2%,·
O=c1ccc2ccccc2n1Cc1cccc(F)c1,11,1,1%,-2%,-14%,?
COc1ccc(NC(=O)CN(C)C(=O)CCCSc2nc3ccccc3[nH]2)cc1,·,·,-6%,·,?,-5%
Cc1ccc(-c2cc(C(F)F)nc(NCC3CCCO3)n2)cc1 (stereo not given),48*,16*,-60%,-68%,-4%,21%
Cc1c(N=Cc2cc(Br)cc(Br)c2O)cccc1C(=O)O,-1,0,-30%,-16%,12µM*,?
CCOC(=O)c1[nH]c2ccc(F)cc2c1NC(=O)c1ccccc1C(=O)O,96*,43*,-1%,0%,51%,72%
O=C(CNC1=NCCC1)c1ccc(Cl)cc1,-4,-2,9%,-1%,?,12µM*
Cc1nc(NC(=O)c2ccccc2)sc1-c1csc(Nc2cccc(F)c2)n1,62,13*,-8%,-2%,?,4.7µM*
O=C(CSc1n[nH]c(-c2ccccc2Cl)n1)NC1CCCCC1,18,2,1%,6%,-25%,72%
COC(=O)c1cccc(NC(=O)CCCOc2ccccc2)c1,-5,8,-4%,-28%,?,-9%
Cn1cnnc1Sc1cc(N2CCN(S(=O)(=O)c3ccc(Cl)c(Cl)c3)CC2)ccc1[N+](=O)[O-],1,-4,6%,25%,12µM*,-2%
c1ccc(C2=Nn3c(nnc3-c3cccs3)SC2)cc1,14,-4,-1%,-3%,-12%,3%
CC1(C)OC(C)(C)/C(=C/Nc2ccccc2)C1=O,-5,-4,-7%,-3%,-10%,-25%
CCOC(=O)C1(CCc2ccccc2)CCN(C2CCSCC2)CC1,7,1,2%,7%,9%,-17%
NC(=O)c1ccccc1NS(=O)(=O)c1ccccc1,20,-4,4%,2%,13%,·
CCN(CC)CCCN1C(=O)C(O)=C(C(=O)c2ccco2)C1c1ccc(OC(C)C)cc1 (stereo not given),40,22*,-1%,5%,40%,?
CC(=O)NCC1CCCN(Cc2cn(-c3ccccc3)nc2-c2ccc3c(c2)OCO3)C1 (stereo not given),11,-3,1%,-4%,-30%,13µM*
Cc1ccc2cc(-c3noc(C4CCCCC4)n3)c(=O)[nH]c2c1,2,1,1%,5%,39%,9%
SMILES,Shiga inhibitor,CHX counter,SARS PLP yeast,NS1 function inh,Pf growth 48h,Pf growth 96h
CC1CN(C(=O)c2cc(-c3ccncc3)nc3ccccc23)CC(C)O1 (stereo not given),·,·,-3%,·,-29%,-10%
COc1cc(OC)c2c(-c3cccc(-c4ccc(F)c(Cl)c4)c3)cc(=O)oc2c1,·,·,4%,·,·,·
CCn1cc(Cl)c(C(=O)Nc2ccccc2C(N)=O)n1,20,29*,-2%,·,83%,13µM*
Cc1ccnc(NC(=O)Nc2ccc(F)cc2)c1,69*,35*,-1%,-10%,195%,39%
CN(CC(=O)NCCC1=CCCCC1)S(=O)(=O)c1ccc2c(c1)CCC(=O)N2,17,-4,2%,-4%,?,3.3µM*
N#CC1=C(N)Oc2cc(N)ccc2C1c1ccsc1 (stereo not given),-2,-5,-5%,26%,4%,10µM*
CCOC(=O)c1c(C)[nH]c(C(=O)Nc2ccc(C)c(Cl)c2)c1C,103*,35*,6%,-3%,-55%,?
O=C(NC(=S)NNC(=O)c1ccccc1O)c1ccc(F)cc1,·,6,3%,-66%,-16%,-28%
CCCCCCSc1ccc(-c2nc3ccc(C)cn3c2NC2CCCCC2)cc1,·,·,-10%,·,9.3µM*,13µM*
CC(C)c1ccc(/C=C/C(=O)Nc2nc3ccc([N+](=O)[O-])cc3s2)cc1,-16,-1,-1%,?,?,2.3µM*
NC(=O)c1ccc(NC(=O)CSc2nnc(-c3ccccn3)n2N)cc1,-5,3,1%,·,46%,?
O=C(NCC1CCCC(CNC(=O)N2CCc3ccccc32)C1)N1CCc2ccccc21 (stereo not given),-8,13,5%,10%,·,5.9µM*
Cc1cccc(N(Cc2ccccc2)C(=O)CN2C(=O)NC3(CCCCC3C)C2=O)c1 (stereo not given),·,·,1%,·,?,12µM*
CCN(CC)CCCN1C(=O)C(=O)/C(=C(/O)c2ccc(Cl)cc2)C1c1ccccn1 (stereo not given),-1,10,0%,0%,13%,0%
FC(F)(F)c1cccc(NC(=S)Nc2ccc(Cl)c(Cl)c2)c1,-1,7,-6%,-57%,0%,8.3µM*
CN(C)S(=O)(=O)c1ccc(N2CCCC2)c(C(=O)Nc2nc(-c3ccc(F)c(F)c3)cs2)c1,32,28*,-23%,18%,?,10µM*
O=CNNC(=O)c1cccc([N+](=O)[O-])c1,-12,-1,22%,1%,32%,59%
Cc1cc(/C=C\c2ccc3cc(N(C)C)ccc3[n+]2C)c(C)n1-c1ccccc1,·,·,·,·,0.26µM*,0.0033µM*
Cc1ccccc1NCc1nc2ccccc2n1C,84*,55*,-6%,-17%,155%,0%
Cc1ccc(-c2noc(CN3CCOCC3)n2)cc1,76*,39*,8%,2%,87%,53%
Cc1cc(/C=N\NC(=O)CC(=O)NC2CCCCC2)c(C)n1-c1ccc(Cl)cc1,-4,-2,3%,4%,-15%,-15%
COc1ccc(C(CNC(=O)c2cc3c(s2)CCC(C)C3)N2CCOCC2)cc1 (stereo not given),·,·,-2%,·,12µM*,?
CCOc1ccc(CN2CCN(C3CCSCC3)CC2CCO)cc1 (stereo not given),-7,1,0%,4%,25%,?

# High-throughput results from PubChem.
